# Test results from the supplement of paper PMC8728848.
# This is one part of a sample in which the strongest signals are shown more often than they occur.
# What was measured:
# Assay in all cases: glycan array binding signal (z-score within array); higher = stronger binding
# Settings in all cases: glycan notation: IUPAC condensed, linker removed
# [1] = molecular target: Fuc(a1-2)Gal(b1-3)GalNAc(b1-3)Gal
# How it was run: (§1)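 Glycan array data came from 3228 arrays in the Consortium for Functional Glycomics database, and only arrays with an available protein sequence were kept. Glycan names were put into IUPAC-condensed notation, and columns mapping to the same glycan were averaged. The binding signal is a within-array Z-score, averaged across arrays of one protein sequence run at different concentrations or buffers and across linkers. A negative Z-score can be read as non-binding.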
# [2] = molecular target: Fuc(a1-2)Gal(b1-3)GlcNAc(b1-3)[Gal(b1-4)GlcNAc(b1-6)]Gal(b1-4)Glc
# How it was run: as §1
# [3] = molecular target: Fuc(a1-2)Gal(b1-4)GlcNAc6S
# How it was run: as §1
# [4] = molecular target: Fuc(a1-2)Gal(b1-4)[Fuc(a1-3)]GlcNAc(b1-2)Man(a1-3)[Fuc(a1-2)Gal(b1-4)[Fuc(a1-3)]GlcNAc(b1-2)Man(a1-6)]Man(b1-4)GlcNAc(b1-4)[Fuc(a1-6)]GlcNAc
# How it was run: as §1
# [5] = molecular target: Fuc(a1-2)Gal6S(b1-3)GlcNAc6S
# How it was run: as §1
# [6] = molecular target: Fuc(a1-2)[Gal(a1-3)]Gal(b1-3)GlcNAc
# How it was run: as §1
# [7] = molecular target: Fuc(a1-2)[Gal(a1-3)]Gal(b1-4)GlcNAc
# How it was run: as §1
# [8] = molecular target: Fuc(a1-2)[Gal(a1-3)]Gal(b1-4)GlcNAc(b1-6)GalNAc
# How it was run: as §1
# [9] = molecular target: Fuc(a1-3)[Gal(b1-4)]Glc6S
# How it was run: as §1
# [10] = molecular target: Fuc(a1-3)[Gal(b1-4)]GlcNAc(b1-6)GalNAc
# How it was run: as §1
# [11] = molecular target: Fuc(a1-3)[Gal3S(b1-4)]Glc
# How it was run: as §1
# [12] = molecular target: Gal(a1-3)Gal(b1-4)GlcNAc(b1-2)Man
# How it was run: as §1
# Gal(b1-3)GlcNAc = molecular target: Gal(b1-3)GlcNAc
# How it was run: as §1
# [13] = molecular target: Gal(b1-3)GlcNAc(a1-3)Gal(b1-4)GlcNAc
# How it was run: as §1
# [14] = molecular target: Gal(b1-3)GlcNAc(b1-2)[Gal(b1-3)GlcNAc(b1-6)]Man(a1-6)[Gal(b1-3)GlcNAc(b1-2)Man(a1-3)]Man(b1-4)GlcNAc(b1-4)GlcNAc
# How it was run: as §1
# [15] = molecular target: Gal(b1-3)GlcNAc(b1-3)Gal(b1-4)GlcNAc(b1-2)[Gal(b1-3)GlcNAc(b1-3)Gal(b1-4)GlcNAc(b1-6)]Man(a1-6)[Gal(b1-3)GlcNAc(b1-3)Gal(b1-4)GlcNAc(b1-2)Man(a1-3)]Man(b1-4)GlcNAc(b1-4)[Fuc(a1-6)]GlcNAc
# How it was run: as §1
# [16] = molecular target: Gal(b1-3)[Fuc(a1-4)]GlcNAc(b1-2)Man
# How it was run: as §1
# [17] = molecular target: Gal(b1-3)[Fuc(a1-4)]GlcNAc(b1-3)Gal(b1-3)[Fuc(a1-4)]GlcNAc
# How it was run: as §1
# [18] = molecular target: Gal(b1-4)GlcNAc(b1-2)Man(a1-3)[Man(a1-6)]Man(b1-4)GlcNAc(b1-4)GlcNAc
# How it was run: as §1
# [19] = molecular target: Gal3S(b1-4)[Fuc(a1-3)]Glc6S
# How it was run: as §1
# Gal3S4S(b1-4)GlcNAc = molecular target: Gal3S4S(b1-4)GlcNAc
# How it was run: as §1
# Gal3S6S(b1-4)GlcNAc = molecular target: Gal3S6S(b1-4)GlcNAc
# How it was run: as §1
# Gal6S(b1-3)GlcNAc = molecular target: Gal6S(b1-3)GlcNAc
# How it was run: as §1
# Gal6S(b1-3)GlcNAc6S = molecular target: Gal6S(b1-3)GlcNAc6S
# How it was run: as §1
# Gal6S(b1-4)GlcNAc6S = molecular target: Gal6S(b1-4)GlcNAc6S
# How it was run: as §1
# GalNAc(a1-3)Gal = molecular target: GalNAc(a1-3)Gal
# How it was run: as §1
# [20] = molecular target: GalNAc(b1-3)Gal(a1-6)Gal(b1-4)Glc
# How it was run: as §1
# [21] = molecular target: GlcNAc(a1-3)Gal(b1-4)GlcNAc
# How it was run: as §1
# [22] = molecular target: GlcNAc(a1-4)Gal(b1-3)GlcNAc
# How it was run: as §1
# [23] = molecular target: GlcNAc(a1-4)Gal(b1-4)GlcNAc(b1-3)Gal(b1-4)[Fuc(a1-3)]GlcNAc(b1-3)Gal(b1-4)[Fuc(a1-3)]GlcNAc
# How it was run: as §1
# [24] = molecular target: GlcNAc(b1-2)Gal(b1-3)GalNAc
# How it was run: as §1
# [25] = molecular target: Man(a1-3)[Man(a1-6)]Man(a1-6)[Man(a1-2)Man(a1-3)]Man(b1-4)GlcNAc(b1-4)GlcNAc
# How it was run: as §1
# [26] = molecular target: Man(a1-3)[Man(a1-6)]Man(a1-6)[Man(a1-3)]Man
# How it was run: as §1
# [27] = molecular target: Neu5Ac(a2-3)Gal(b1-3)GlcNAc(b1-2)Man(a1-3)[Neu5Ac(a2-3)Gal(b1-3)GlcNAc(b1-2)Man(a1-6)]Man(b1-4)GlcNAc(b1-4)GlcNAc
# How it was run: as §1
# Neu5Ac(a2-3)Gal(b1-4)Glc = molecular target: Neu5Ac(a2-3)Gal(b1-4)Glc
# How it was run: as §1
# [28] = molecular target: Neu5Ac(a2-3)Gal(b1-4)GlcNAc(b1-2)Man
# How it was run: as §1
# [29] = molecular target: Neu5Ac(a2-3)Gal(b1-4)GlcNAc(b1-2)[Neu5Ac(a2-3)Gal(b1-4)GlcNAc(b1-4)]Man(a1-3)[GlcNAc(b1-4)][Neu5Ac(a2-3)Gal(b1-4)GlcNAc(b1-2)[Neu5Ac(a2-3)Gal(b1-4)GlcNAc(b1-6)]Man(a1-6)]Man(b1-4)GlcNAc(b1-4)GlcNAc
# How it was run: as §1
# [30] = molecular target: Neu5Ac(a2-3)Gal(b1-4)GlcNAc(b1-2)[Neu5Ac(a2-3)Gal(b1-4)GlcNAc(b1-4)]Man(a1-3)[GlcNAc(b1-4)][Neu5Ac(a2-3)Gal(b1-4)GlcNAc(b1-4)Man(a1-6)]Man(b1-4)GlcNAc(b1-4)GlcNAc
# How it was run: as §1
# [31] = molecular target: Neu5Ac(a2-3)Gal(b1-4)[Fuc(a1-3)]GlcNAc(b1-2)Man
# How it was run: as §1
# [32] = molecular target: Neu5Ac(a2-3)[Neu5Ac(a2-6)]GalNAc
# How it was run: as §1
# [33] = molecular target: Neu5Ac(a2-6)Gal(b1-4)GlcNAc(b1-2)Man(a1-3)Man(b1-4)GlcNAc(b1-4)GlcNAc
# How it was run: as §1
# [34] = molecular target: Neu5Ac(a2-6)GalNAc(b1-4)GlcNAc
# How it was run: as §1
# Neu5Ac(a2-8)Neu5Ac = molecular target: Neu5Ac(a2-8)Neu5Ac
# How it was run: as §1
# [35] = molecular target: Neu5Ac(a2-8)Neu5Ac(a2-3)Gal(b1-4)GlcNAc
# How it was run: as §1
# [36] = molecular target: Neu5Ac(a2-8)Neu5Ac(a2-8)Neu5Ac(a2-3)[GalNAc(b1-4)]Gal(b1-4)Glc
# How it was run: as §1
# Neu5Gc(a2-3)Gal(b1-4)Glc = molecular target: Neu5Gc(a2-3)Gal(b1-4)Glc
# How it was run: as §1
# [37] = molecular target: Neu5Gc(a2-3)Gal(b1-4)GlcNAc(b1-3)Gal(b1-4)GlcNAc(b1-2)Man(a1-3)[Neu5Gc(a2-3)Gal(b1-4)GlcNAc(b1-3)Gal(b1-4)GlcNAc(b1-2)Man(a1-6)]Man(b1-4)GlcNAc(b1-4)GlcNAc
# How it was run: as §1
# Neu5Gc(a2-6)GalNAc = molecular target: Neu5Gc(a2-6)GalNAc
# How it was run: as §1
binder,measurement,setting,value
Epa3to2 (Candida glabrata) (protein) MGSSHHHHHHSSGLVPRGSHMKRELSSQNPFGYPIGCSPQDVAIIPGLTMELYSYPIVSGTPPNCYDASYVDPEYPRTGYLKRKMVGKSTGVTGNLNYKYSVEKACMVKYGNLPAGYNYNEPLTVSNFTMILYGYFKAQTTGLHTFFVNADDLLYINFGAGNAFDCCKREDSKTKLGEYVAYDIWHVDSSKNKVSLFLEKDLYYPIRMFFNNRDNNSSLDLSFSVNGATDQISDFSGYLYSVPDQPDTCPAHIGYDTTCR,glycan array binding signal (z-score),[1],3.03
same,glycan array binding signal (z-score),[2],1.2
same,glycan array binding signal (z-score),[3],-0.709
same,glycan array binding signal (z-score),[4],2.47
same,glycan array binding signal (z-score),[5],2.11
same,glycan array binding signal (z-score),[6],-0.392
same,glycan array binding signal (z-score),[7],-0.27
same,glycan array binding signal (z-score),[8],-0.714
same,glycan array binding signal (z-score),[9],0.316
same,glycan array binding signal (z-score),[10],-1.35
same,glycan array binding signal (z-score),[11],0.878
same,glycan array binding signal (z-score),[12],-0.911
same,glycan array binding signal (z-score),Gal(b1-3)GlcNAc,-0.751
same,glycan array binding signal (z-score),[13],-0.807
same,glycan array binding signal (z-score),[14],0.52
same,glycan array binding signal (z-score),[15],0.293
same,glycan array binding signal (z-score),[16],0.761
same,glycan array binding signal (z-score),[17],-1.46
same,glycan array binding signal (z-score),[18],0.07
same,glycan array binding signal (z-score),[19],0.958
same,glycan array binding signal (z-score),Gal3S4S(b1-4)GlcNAc,-0.354
same,glycan array binding signal (z-score),Gal3S6S(b1-4)GlcNAc,2.42
same,glycan array binding signal (z-score),Gal6S(b1-3)GlcNAc,0.814
same,glycan array binding signal (z-score),Gal6S(b1-3)GlcNAc6S,3.65
same,glycan array binding signal (z-score),Gal6S(b1-4)GlcNAc6S,2.45
same,glycan array binding signal (z-score),GalNAc(a1-3)Gal,1.49
same,glycan array binding signal (z-score),[20],1.12
same,glycan array binding signal (z-score),[21],-1.07
same,glycan array binding signal (z-score),[22],-1.92
same,glycan array binding signal (z-score),[23],2.65
same,glycan array binding signal (z-score),[24],-1.16
same,glycan array binding signal (z-score),[25],3.92
same,glycan array binding signal (z-score),[26],0.52
same,glycan array binding signal (z-score),[27],-0.658
same,glycan array binding signal (z-score),Neu5Ac(a2-3)Gal(b1-4)Glc,7.38
same,glycan array binding signal (z-score),[28],2.24
same,glycan array binding signal (z-score),[29],1.37
same,glycan array binding signal (z-score),[30],-0.302
same,glycan array binding signal (z-score),[31],-0.793
same,glycan array binding signal (z-score),[32],-1.13
same,glycan array binding signal (z-score),[33],2.19
same,glycan array binding signal (z-score),[34],-0.698
same,glycan array binding signal (z-score),Neu5Ac(a2-8)Neu5Ac,1.01
same,glycan array binding signal (z-score),[35],0.968
same,glycan array binding signal (z-score),[36],0.534
same,glycan array binding signal (z-score),Neu5Gc(a2-3)Gal(b1-4)Glc,0.038
same,glycan array binding signal (z-score),[37],-0.277
same,glycan array binding signal (z-score),Neu5Gc(a2-6)GalNAc,2.12
